Screens as filed in PubChem.
MBD2 inh = MBD2-methylated oligo binding inhibition; Q9UBB5; TR-FRET, MBD2 binding to methylated oligonucleotide; inhibition, % at 4.4 µM; actives 0.31% (n = 370,000); AID 686964; in the data active means inhibition above about 13%
UHRF1 binding = human UHRF1 methylated DNA binding inhibitors; Q96T88; UHRF1 binding to methylated oligo, TR-FRET; inhibition, % at 4.4 µM; actives 0.75% (n = 370,000); in the data active means inhibition above about 21%;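 further: UHRF1 SRA domain binding a hemimethylated CpG hairpin DNA probe; 0% = median of test compound wells and 100% = reference inhibitor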
LEDGF integ inh = blocks HIV-1 LEDGF/p75-dependent DNA integration. TR-FRET IN-LEDGF/p75 DNA integration, Eu/Cy5. inhibition, % at 3.7 µM. actives 0.64% (n = 370,000). AID 743269;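 active means inhibition above the screen-wide mean plus 3 SD, cut at about 13% in these data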;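 further: signal is the Cy5 over europium emission ratio at 671 and 618 nm; 0% = plate median of compound wells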
CASP6 VEID inh = blocks human caspase-6 cleavage activity. inhibition, % at 12.5 µM. AID 686996. actives 0.53% (n = 350,000). purified caspase-6, Z-VEID-R110 cleavage fluorescence;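 active means mean inhibition across replicates at least about 35%, with every replicate also reaching that limit, limit read from the data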;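 further: 0% = median of neutral control wells and 100% = no fluorescence left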
Target sequence (P55212 24-179 limits assumed): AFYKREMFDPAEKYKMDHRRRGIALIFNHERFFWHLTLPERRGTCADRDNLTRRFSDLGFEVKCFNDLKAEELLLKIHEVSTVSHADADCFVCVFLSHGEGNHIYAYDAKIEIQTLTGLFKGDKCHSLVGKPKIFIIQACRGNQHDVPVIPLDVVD
Target sequence (P55212 194-293 limits assumed): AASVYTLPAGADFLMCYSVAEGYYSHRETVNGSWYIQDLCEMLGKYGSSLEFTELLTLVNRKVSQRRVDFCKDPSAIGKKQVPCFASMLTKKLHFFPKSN
* marks the source's active call; other numbers are inactive results; . = no result given. Compounds with a hit are over-represented: about 1.4% of the library has one in this group of screens.

SMILES | MBD2 inh | UHRF1 binding | LEDGF integ inh | CASP6 VEID inh
CC(NC(=O)C1CCN(S(=O)(=O)c2ccc3nc4c(c(C(=O)O)c3c2)CCCC4)CC1)c1ccccc1 (configuration not stated) | -1.4 | -1.6 | 4.2 | 51.9*
Cc1ccc(Nc2ncnc3sccc23)c(C)c1 | 4.6 | 2.9 | -3.3 | 98.8*
CCOC(=O)c1cnc2ccccc2c1Nc1cccc(C(=O)O)c1 | 2.6 | 2.2 | 0.1 | .
CC(C)NC(=O)Nc1ccc2c(c1)CC(=O)N([C@H](C)CO)C[C@@H](C)[C@H](CN(C)Cc1ccc(Oc3ccccc3)cc1)O2 | . | . | . | 0.7
O=C(CSc1nc(O)cc(=O)n1C1CCCC1)Nc1cccc(Cl)c1Cl | 2.1 | -3.5 | -2.1 | 1.4
CCCN(CCC)CCCNC(=O)c1cc2c(-c3ccc(OC)c(OC)c3)nn(C)c2s1 | 7.4 | 23.2* | -4.5 | -4.4
CC1CCCN(CC(O)COC(c2ccccc2)c2ccccc2)C1 (configuration not stated) | 2.4 | 7.8 | 4.1 | 38.1*
CN(c1ncc(C(F)(F)F)cc1Cl)N1C(=O)c2cccc([N+](=O)[O-])c2C1=O | 1.3 | 22.7* | 4.3 | 1.9
COCC(=O)N1CC[C@@H]2[C@H]1c1cc(-c3cccc(OC)c3)ccc1N(C)[C@@H]2CO | . | . | . | -4.9
Nc1ccc(C23CC4CC(CC(CO)(C4)C2)C3)cc1 | 1.7 | -4.2 | 0.4 | .
O=C(c1cccc(F)c1)N1CCCCN2[C@@H](CO)[C@@H](c3ccc(/C=C/c4ccccc4)cc3)[C@@H]2C1 | . | . | . | 0.0
CCCNC(=O)[C@@H]1[C@@H](CO)[C@@H]2Cn3c(ccc(-c4ccccc4)c3=O)[C@@H]2N1CC1CC1 | . | . | . | 54.4*
COc1ccc2c3c([nH]c2c1)[C@H](CO)N(C(C)=O)CC31CCN(Cc2cc(-c3ccccc3)on2)CC1 | . | . | . | -1.1
CCOC(=O)c1ccc(NC2=CC(=O)C(=O)c3ccccc32)cc1 | -0.9 | -0.7 | 2.0 | .
CCN1CC(=O)N2[C@@H](CO)[C@@H](c3ccc(Br)cc3)[C@@H]2C1 | . | . | . | -1.0
CC(O)(CS(=O)(=O)Cc1ccccc1)c1ccc(Cl)cc1 (configuration not stated) | 3.8 | -4.4 | -1.9 | -2.2
O=C(C1=C[C@@H](c2ccc3c(c2)OCO3)C[C@@H](OCc2ccc(CO)cc2)O1)N1CCCCC1 | . | . | . | 1.6
O=C(CCNC(=O)c1ccccc1Cl)NNC(=O)c1ccccc1O | 2.8 | 34.3* | -10.9 | -8.5
Cc1ccc(NC(=O)CCC(=O)c2cc(C)sc2C)nc1 | -4.8 | -1.9 | 3.6 | -1.6
Cc1c(NC(=O)/C(C#N)=C/c2ccc(-c3cc(Cl)ccc3Cl)o2)c(=O)n(-c2ccccc2)n1C | -2.6 | -2.3 | 0.7 | .
Cc1ccc(C(=O)OCC(=O)NCCNC(=O)COC(=O)c2ccc(C)s2)s1 | -0.6 | 30.3* | 1.1 | -2.2
Cc1oc(-c2ccc(F)cc2)cc1-c1nn2c(-c3ccoc3C)nnc2s1 | 14.4* | 40.5* | 38.4* | .
O=C1CN(C(=O)COC(=O)c2ccco2)c2ccccc2N1 | -5.6 | -1.0 | 2.6 | 8.8
CCOc1ccc(-n2c(C)cc(/C=N/Nc3nc(C)cc(=O)[nH]3)c2C)cc1 | 4.8 | 5.3 | -5.4 | 7.2
O=C(CCN1C(=O)c2cccc3cccc(c23)C1=O)NCc1cccnc1 | -3.6 | 24.9* | 0.3 | -0.6
SMILES | MBD2 inh | UHRF1 binding | LEDGF integ inh | CASP6 VEID inh
CCOc1ccc(Cl)cc1-c1cc(C(=O)NCc2cc(C(F)(F)F)cc(C(F)(F)F)c2)[nH]n1 | 7.3 | 44.6* | 2.6 | -1.9
COCC(=O)N(C)C[C@H]1Oc2cc(C#CCN(C)C)ccc2S(=O)(=O)N([C@H](C)CO)C[C@H]1C | . | . | . | -0.1
CCCCN(C(=O)c1cc(-c2ccco2)nc2ccccc12)c1c(N)n(CCC)c(=O)[nH]c1=O | 0.9 | 10.0 | 5.0 | 28.1
Cc1cc(C)cc(CC(=O)N2CCC2(C)C(=O)NS(=O)(=O)c2cccc(F)c2)c1 (configuration not stated) | -1.4 | 21.2* | -4.3 | -1.6
Cc1ccccc1OC1(C)CCN(Cc2ccc(-c3ccccn3)cc2)C1 (configuration not stated) | 0.7 | 5.1 | -2.4 | 84.5*
C[C@H](CO)N1C[C@H](C)[C@H](CN(C)C(=O)C2CCCCC2)Oc2ncc(-c3ccccc3)cc2C1=O | . | . | . | 2.3
O=C(C1CC1)N1CCc2sccc2C1c1ccc(Cl)cc1 (configuration not stated) | 3.7 | 50.7* | 5.3 | -2.1
O=c1[nH]c2ccc(F)cc2[nH]c1=O | 0.3 | -3.2 | 0.2 | 41.9*
NC(c1ccccc1)c1csc(Nc2ccccn2)n1 (configuration not stated) | 0.9 | -2.0 | 7.1 | 0.3
CCOc1ccccc1CNc1ccc(O)cc1 | 6.9 | 16.7 | 25.3* | 0.3
CCC(=O)N1C[C@H](C)[C@@H](OC)CN(C)C(=O)c2ccc(NC(=O)Nc3cccc(F)c3)cc2OC[C@@H]1C | . | . | . | -2.1
O=C(CN1CCN(S(=O)(=O)c2ccc(Br)cc2)CC1)c1ccc(O)c(O)c1 | -4.3 | 0.6 | 42.0* | 54.8*
C[C@@H]1CCCCO[C@H](CN(C)C(=O)c2ccncc2)[C@H](C)CN([C@H](C)CO)C(=O)c2cc(NC(=O)c3ccccc3)ccc2O1 | . | . | . | -1.1
Cc1c(Cl)cnc(NC(=O)COC(=O)/C=C/c2ccco2)c1Cl | 1.1 | 7.6 | 7.1 | 25.3
C=CCNC(=S)N/N=C(\C)c1cccc(OC)c1 | 2.1 | -3.1 | 1.5 | .
Cn1c(N)c(-c2nc3cccnc3n2C)sc1=S | 3.8 | 24.2* | 0.3 | -3.1
O=C(N/N=C/C=C/c1ccco1)c1ccccc1Cl | -0.4 | 1.1 | 8.4 | 49.4*
Cc1noc(C)c1NC(=O)N(C)C[C@H]1Oc2ccc(NS(=O)(=O)c3c(C)noc3C)cc2CC(=O)N([C@H](C)CO)C[C@@H]1C | . | . | . | -3.0
COc1cccc(Nc2ccccc2C(=O)O)c1 | 4.7 | 14.4 | -0.9 | -2.5
O=C(O)c1ccc(NC(=S)NC(=O)C(c2ccccc2)c2ccccc2)cc1 | -3.1 | -0.9 | 3.7 | 4.7
COc1ccc(-c2nn(-c3ccccc3)cc2C(=O)Nc2cccc(C(=O)O)c2)cc1[N+](=O)[O-] | 3.5 | 3.2 | -0.8 | 67.1*
CCOc1cc(/C=C2/C(=N)N3N=C(C)SC3=NC2=O)ccc1OS(=O)(=O)c1ccc(C)cc1 | -3.9 | -4.2 | 0.8 | 11.9
Cc1cc(Cl)ccc1NNC(N)=S | 6.8 | 21.5* | 1.5 | -4.5
COC(=O)CCc1c(C)c(C(=O)c2ccc(F)cc2)c2ccccn12 | -5.2 | 0.3 | 2.2 | 0.2
